PfHsp40 rescue = restores yeast growth despite PfHsp40 toxicity | S. cerevisiae expressing PfHsp40, growth rescue, ATP luminescence | growth rescue, % at 12.5 µM | actives 0.68% (n = 340,000); in the data active means growth rescue above about 28%, passing the limit was not always enough;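 further: yeast W303a lacking pdr1 and pdr3 grown in galactose medium; growth measured after three days at 30 °C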
BJeLR viability = BJeLR cell viability loss; BJeLR (HRASV12) viability, CellTiter-Glo ATP luminescence, 48 h; inhibition, % (no concentration beside the values); actives 0.17% (n = 300,000); in the data active means inhibition above about 50%
Y pestis TopoI = blocks Yersinia pestis topoisomerase I activity; Y. pestis Topo-I cleavage product accumulation, plate reader; activity, % at 10 µM; actives 0.064% (n = 360,000); AID 504884; in the data active means activity above about 50%, passing the limit was not always enough
CCHF vOTU inh = CCHFV vOTU protease inhibition; inhibition, % at 11.5 µM; Pep-AMC fluorescence; actives 0.55% (n = 370,000); in the data active means inhibition above about 30%
PrPC surface inh = cell surface PrPC inhibition, primary TR-FRET screen. actives 0.43% (n = 370,000). inhibition, % at 13.8 µM. TR-FRET read-out. AID 720596; in the data active means inhibition above about 24%
PrP 5UTR inh = inhibition of PrP 5' UTR reporter expression. cell-based PrP 5' UTR mRNA reporter, plate reader. inhibition, % (no concentration beside the values). actives 0.35% (n = 340,000). AID 488862; in the data active means inhibition above about 52%
Hits are given with their value; i = inactive; nt = no result given. Rows were chosen to be rich in hits. Some 2% of all compounds tested hit in one or more screens of this group.

SMILES	PfHsp40 rescue	BJeLR viability	Y pestis TopoI	CCHF vOTU inh	PrPC surface inh	PrP 5UTR inh
Clc1ccccc1N1CCN(C2=Nc3ccccc3Sc3ccccc32)CC1	nt	nt	nt	i	i	nt
O=C(c1ccccc1)c1c2c(cc3sc4ccccc4[n+]13)-c1cccc3cccc-2c13	119.1	nt	i	i	i	i
COC(=O)Nc1ccc([N+](=O)[O-])cc1OC	i	i	i	i	i	i
O=C1C2C(CC3c4ccccc4CCN32)CN1c1ccccc1 (stereo not drawn)	nt	nt	nt	i	i	nt
Clc1ccccc1-c1nc(-c2ccccc2)n[nH]1	i	i	i	i	i	i
COc1ccccc1NCC(=O)c1ccc(Cl)cc1	i	i	98.1	i	i	i
COc1ccc2ccccc2c1-c1c(C(=O)c2ccc(Br)cc2)[nH]c(N)c1C(=O)NC1CCCCC1	nt	nt	nt	nt	i	nt
O=[N+]([O-])c1cc(Br)ccc1NS(=O)(=O)c1ccccc1	64.8	nt	i	i	i	i
CN(C)c1ccc(C(=O)NCCc2ccccc2-c2ccccc2CCC(=O)NCc2ccccc2)cc1	nt	nt	nt	i	i	nt
Oc1cccc(/C=N/N(Cc2ccccc2)c2ccccc2)c1	345	i	i	i	i	i
Cc1ccc2c(c1)C(=O)N1[C@H]3c4ccccc4OC[C@@H]3[C@H](c3ccccc3)[C@]1(C)C(=O)N2	128	nt	i	nt	nt	i
CN(C)c1ccc(-c2nn3c(-c4ccco4)nnc3s2)cc1	nt	nt	nt	i	i	nt
CCc1nnc(NC(=O)c2ccc(S(=O)(=O)N(CC)Cc3ccccc3)cc2)o1	172	i	i	i	i	i
CCOC(=O)C(C)/C(C)=N/NC(=O)c1cc2ccccc2cc1O (stereo not drawn)	156	i	i	i	i	i
COc1ccc(NCc2nc3ccccc3n2CCOc2ccc(C)cc2)cc1	75.1	i	i	i	i	i
CCOC(=O)c1c2c(n(C)c1C)C(=O)C(=O)c1ccc(Br)cc1-2	i	55	i	i	i	i
C[C@H]1CCC[C@H](O)CC(=O)c2c(O)cc(O)cc2CC(=O)O1	nt	nt	nt	i	i	nt
CCN(CC)c1ncnc2scc(C3COc4ccccc4O3)c12 (stereo not drawn)	i	i	53	i	i	i
O=C(/C=C/c1ccc(F)cc1)NCCCN1CCN(CCCNC(=O)/C=C/c2ccc(F)cc2)CC1	37	i	i	i	i	i
CN1CCCCC(NC(=O)c2cccc(C(F)(F)F)c2)C1=O (stereo not drawn)	nt	nt	nt	i	i	nt
COc1ccc([N+](=O)[O-])cc1NC(=O)COC(=O)c1ccccc1C(=O)c1ccccc1	i	i	i	i	i	i
Cc1ccccc1C(=O)N(C)[C@H]1C[C@H]2c3[nH]c4c(-c5ccccc5)cccc4c3CCN2C(=O)[C@H]1[C@H](C)O	nt	nt	nt	i	i	nt
O=S(=O)(N1CCCCC1)n1nnc2ccccc21	39.2	i	i	i	i	i
CCOC(=O)C1=Nc2ccccc2C1=[N+]=[N-]	33	i	i	i	i	i
Cn1ncc2c(O/N=C(\N)c3ccc(C(C)(C)C)cc3)ncnc21	73	99	i	nt	nt	i
SMILES	PfHsp40 rescue	BJeLR viability	Y pestis TopoI	CCHF vOTU inh	PrPC surface inh	PrP 5UTR inh
N#CCc1ccc(NC(=O)/C=C/c2ccc([N+](=O)[O-])o2)cc1	i	101	i	nt	nt	i
CC(C)COc1ccc(S(=O)(=O)n2cc(F)c(=O)[nH]c2=O)cc1	36	i	i	i	i	i
COc1ccc(Cn2c(O)c(C=Nc3ccccc3C(=O)O)c3ccccc3c2=O)cc1	i	i	i	i	i	i
CCN(Cc1ccccc1)S(=O)(=O)c1ccc(C(=O)Nc2nnc(C)o2)cc1	i	i	i	i	i	i
CC(Cc1cccs1)NC(=O)Nc1ccc(Cl)c(Cl)c1 (stereo not drawn)	131	i	i	i	i	i
COc1ccc(OC)c(S(=O)(=O)CC(=O)c2cc3ccccc3oc2=O)c1	nt	nt	nt	i	i	nt
O=C1C=CC2=C3c4cc(O)c(O)cc4CC3(O)COC2=C1O (stereo not drawn)	i	nt	i	i	25	i
Cc1ccc(Cl)cc1NC(=O)CSc1sc2c(O)cc(=O)[nH]c2c1C#N	47	i	i	i	i	i
CN(C)CCNC(=O)c1cc2c(s1)-c1ccc(Cl)cc1SC2	i	79	i	i	i	i
Cc1sc2cc3c(c(C(=O)c4ccccc4)[n+]2c1C)-c1cccc2cccc-3c12	nt	68.0	nt	i	i	nt
CN1CCC(N[C@@H](Cc2c[nH]c3ccccc23)C(=O)NCCCc2ccccc2)(C(=O)NCCc2c[nH]c3ccccc23)CC1	nt	nt	nt	nt	i	nt
CCC(Oc1ccc(Br)cc1Cl)C(=O)Nc1nnc(C2CC2)s1 (stereo not drawn)	60	i	i	i	i	i
C=C1C(=O)[C@]23C[C@H]1CC[C@H]2[C@]1(C)[C@@H](OC(C)=O)CC[C@@](C)(C(=O)OC)[C@H]1C[C@@H]3OC(C)=O	nt	nt	nt	i	i	nt
CCN1/C(=C/C=C/C=C/C=C/c2sc3ccccc3[n+]2CC)Sc2ccccc21	i	63	i	i	i	i
COc1cccc(/C=N/Nc2nccnc2Cl)c1O	88.5	i	i	i	i	i
CCCN(CC1CC1)C(=O)CN1C(=O)C2CCCCN2C(=O)c2ccccc21 (stereo not drawn)	nt	nt	nt	i	i	nt
COCC(=O)NCc1ccc2c(c1)cc(C)n2C	i	i	i	i	i	i
Cc1nccn1-c1ccc(NC(=O)[C@@H](Cc2ccccc2)NC(=O)[C@H]2O[C@@H](n3ccc(=O)[nH]c3=O)[C@H](O)[C@@H]2O)cc1	nt	nt	nt	i	i	nt
CCCc1nc2c(C)cc(Br)cn2c1Cc1ccccc1OC	nt	nt	nt	i	i	nt
Cn1c(COc2ccc3ccccc3c2)nnc1SCC(N)=O	i	i	i	i	i	i
CCCN1CCCCC(NC(=O)COCc2ccccc2)C1=O (stereo not drawn)	nt	nt	nt	i	i	nt
COc1cc(C2NC(=S)NC(C)=C2C(=O)c2ccccc2)ccc1O (stereo not drawn)	i	i	i	i	i	i
O=C(O)c1ccc(N/N=C/C2=C(N3CCOCC3)C(=C\c3ccccc3)/CC2)cc1	273	i	i	i	i	i
O=C1CS(=O)(=O)N(Cc2cccc(F)c2)c2ccc(Br)cc21	i	nt	i	i	i	i
CCc1ccc(-c2ccc(SCC(=O)NC3CCCC3)nn2)cc1	nt	nt	i	i	i	nt
SMILES	PfHsp40 rescue	BJeLR viability	Y pestis TopoI	CCHF vOTU inh	PrPC surface inh	PrP 5UTR inh
COc1cc(OC)c(C2=NOC(C(=O)NCc3cccs3)C2)cc1Cl (stereo not drawn)	i	63	i	i	i	i
CCOc1ccccc1N(CC(=O)Nc1cccnc1)S(C)(=O)=O	i	i	i	i	i	i
CN1CCc2cc3c(c4c2[C@H]1[C@H](O)c1ccccc1-4)OCO3	i	i	i	37	i	i
Cc1c(C(=O)N(Cc2ccccc2)C(C)C)cnn1-c1ccccc1	i	i	i	i	i	i
O=C(Nc1cccnc1)c1ccc2ccccc2c1O	173.2	i	i	i	i	i
CCOC(=O)C1Nc2ccccc2C2C(O)C(O)CC12 (stereo not drawn)	i	i	i	61	i	i
